From PubChem BioAssay (EPA / NIEHS)
Active and inactive are the calls of the source. Rule for the calls: active = hit-call score of the fitted dose curve at least 0.9, where 1 is the maximum; inactive = score below 0.9.

target: Transcription factor Sp1 (Homo sapiens) (UniProt P08047); assay: ATG_Sp1_CIS: Attagene CIS-FACTORIAL HepG2 Assay for human Specificity Protein 1 (Sp1) (AID 2282961); details: HepG2 Sp1 cis-reporter transcription, actives raise or lower the signal
Description: ATG_CIS is a cell-based, multiplexed-readout assay that uses HepG2, a human liver cell line, with measurements taken at 24 hours after chemical dosing in a 24-well plate.ATG_Sp1_CIS is one of 52 assay component(s) measured or calculated from the ATG_CIS assay. It is designed to make measurements of mRNA induction, a form of inducible reporter, as detected with fluorescence intensity signals by Reverse transcription polymerase chain reaction (RT-PCR) and Capillary electrophoresis technology.Data from the assay component ATG_Sp1_CIS was analyzed into 1 assay endpoint. This assay endpoint, ATG_Sp1_CIS, was analyzed with bidirectional fitting relative to DMSO as the negative control and baseline of activity. Using a type of inducible reporter, measures of mRNA for gain or loss-of-signal activity can be used to understand the reporter gene at the transcription factor-level as they relate to the gene SP1. Furthermore, this assay endpoint can be referred to as a primary readout, because this assay has produced multiple assay endpoints where this one serves a reporter gene function. To generalize the intended target to other relatable targets, this assay endpoint is annotated to the dna binding intended target family, where the subfamily is zinc finger.
Human liver HepG2 cells are transiently transfected with multiple reporter transcription units (MRTUs) in 6-well plates using FuGene 6 reagent (Roche; 3 ml FuGene/1 mg DNA). The MRTU constructs are regulated by a cis-regulating element (promoter). […] A major difference between the CIS and TRANS system is that in CIS activities of endogenous TFs are measured, whereas the TRANS assay evaluates changes in activities of exogenous, chimeric NR-Gal4 proteins. […] At the end of 24 hour incubation, total RNA was isolated using TriZol reagent (Invitrogen). The isolated RNA is then reverse-transcribed using oligo(dT) primer and Mo-MLV reverse transcriptase (Invitrogen) with DNAse I (Ambion) treatment for 30 min. The one-tenth of the produced cDNA was amplified by PCR using Taq DNA polymerase (Invitrogen) and two reporter sequence-specific primers. The PCR products were fluorescently labeled by primer extension with 6-arboxyfluorescein (6-FAM) 5'-labeled reporter sequence-specific primer (2 min at 95 C, 20 s at 68 C and 10 min at 72 C) and these products were digested with 5U of HpaI (New England Biolabs) for 2h at 37 C. The fragments were purified using Qiaquick PCR columns (Qiagen), analyzed on an ABI 3130xL genetic analyzer (Applied Biosystems) with peak positions identified by using a set of X-rhodamine (ROX)-labeled MapMarker1000 molecular weight standards (BioVentures). The raw capillary electrophoresis data was processed using Attagraph software (Attagene).

Sequence of Transcription factor Sp1 (Homo sapiens) (P08047 whole entry, looked up): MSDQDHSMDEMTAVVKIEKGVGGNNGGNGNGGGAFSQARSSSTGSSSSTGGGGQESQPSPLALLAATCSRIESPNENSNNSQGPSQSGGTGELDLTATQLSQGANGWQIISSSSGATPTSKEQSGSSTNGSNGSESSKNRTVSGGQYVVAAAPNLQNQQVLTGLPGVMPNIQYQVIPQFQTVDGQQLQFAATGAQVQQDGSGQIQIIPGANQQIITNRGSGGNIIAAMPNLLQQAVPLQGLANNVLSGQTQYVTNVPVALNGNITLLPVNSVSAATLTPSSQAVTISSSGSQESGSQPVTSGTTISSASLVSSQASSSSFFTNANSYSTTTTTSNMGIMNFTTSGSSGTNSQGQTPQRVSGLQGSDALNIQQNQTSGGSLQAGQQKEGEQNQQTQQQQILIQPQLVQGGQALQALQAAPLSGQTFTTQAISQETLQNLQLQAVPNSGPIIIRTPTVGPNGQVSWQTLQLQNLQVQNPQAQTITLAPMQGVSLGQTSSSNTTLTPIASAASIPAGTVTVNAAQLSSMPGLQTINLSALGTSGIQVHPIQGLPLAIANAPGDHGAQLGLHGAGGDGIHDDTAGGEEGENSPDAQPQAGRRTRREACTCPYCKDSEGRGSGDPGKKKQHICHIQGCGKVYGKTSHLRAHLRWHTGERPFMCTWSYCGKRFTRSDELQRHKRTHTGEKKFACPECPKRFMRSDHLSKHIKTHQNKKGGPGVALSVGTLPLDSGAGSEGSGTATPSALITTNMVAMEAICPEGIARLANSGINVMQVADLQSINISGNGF

Compound | outcome | AC50
COC(=O)C1=C(C)NC(C)=C(C(=O)OCC(C)C)C1c1ccccc1[N+](=O)[O-] (stereo not given) | inactive | 
CN(C)c1ccc(N=Nc2ccccc2C(=O)O)cc1 |  | 40.8 µM (active)
NC(=O)c1ccccc1O | inactive | 
CC(C)=CC1CC(C)CCO1 (stereo not given) | inactive | 
NC(=O)OCC(COC(N)=O)c1ccccc1 | inactive | 
O=CC1CC1 | inactive | 
CCC(Cc1ccccc1)(C(=O)c1ccc(N2CCOCC2)cc1)N(C)C (stereo not given) | inactive | 
C=COCCCC | inactive | 
CC=CCO | inactive | 
COC(F)(F)C(F)(C(F)(F)F)C(F)(F)F | inactive | 
COCC(C)N (stereo not given) | inactive | 
CCCCCCCCCCCCCCCC(=O)OCC | inactive | 
OCCNCc1ccccc1 | inactive | 
C=C(C)[C@H]1CC=C(C)CC1 | inactive | 
CC1(C)S[C@@H]2[C@H](NC(=O)COc3ccccc3)C(=O)N2[C@H]1C(=O)O | inactive | 
Nc1ccc(N=Nc2ccccc2)c(N)n1 | inactive | 
C=C(C)c1cccc(C(C)(C)N=C=O)c1 | inactive | 
O=C(Nc1ccccc1SSc1ccccc1NC(=O)c1ccccc1)c1ccccc1 | inactive | 
C=CC(=O)NC(C)(C)CS(=O)(=O)O | inactive | 
[Cl][Bi]([Cl])([c]1ccccc1)([c]1ccccc1)[c]1ccccc1 | inactive | 

Compound | outcome | AC50
CCC(C)(C)C1CCCCC1OC(C)=O (stereo not given) | inactive | 
Nc1ccc(Cl)cc1Cl | inactive | 
O=CN1CCCCC1 | inactive | 
C1=CCCC1 | inactive | 
OC1OCCOC1O (stereo not given) | inactive | 
CCN(CC)c1ccc(C(=O)c2ccccc2C(=O)O)c(O)c1 | inactive | 
CC(=O)C=CC1C(C)=CCC(C)C1(C)C (stereo not given) | inactive | 
CCCCC/C=C\CCC=O | inactive | 
CC(C)c1ccc(C=O)cc1 | inactive | 
CC(C)=CCC[C@H](C)CCO | inactive | 
CCc1nccnc1C | inactive | 
O=c1c2ccccc2oc2ccccc12 | inactive | 
SCCc1cnccn1 | inactive | 
Cc1ccc(OC(=O)CC(C)C)cc1 | inactive | 
C=CC(=O)OCC(Br)CBr (stereo not given) | inactive | 
O=C(O)c1ccccc1Nc1cccc(C(F)(F)F)c1 | inactive | 
CC(C)(C)c1ccc(N)cc1 | inactive | 
CC(C)c1ccc2cc(C(C)C)ccc2c1 | inactive | 
CC[C@H]1OC(=O)[C@H](C)[C@@H](O[C@H]2C[C@@](C)(OC)[C@@H](O)[C@H](C)O2)[C@H](C)[C@@H](O[C@@H]2O[C@H](C)C[C@H](N(C)C)[C@H]2O)[C@](C)(O)C[C@@H](C)C(=NOCOCCOC)[C@H](C)[C@@H](O)[C@]1(C)O | inactive | 
C=C(C)C(=O)OCCOc1ccccc1 | inactive | 
